The list shows a part of the results. Results filed as inconclusive are left out. Values without a mark were called inactive. Active and inactive are the calls of the source. Calls follow the shape of the dose curve; as a rule, active = well fitted inhibition curve with a large enough effect; inconclusive = small, poorly fitted or top-dose-only effect; inactive = flat fitted curve, though single readings scatter.
Experiment: Counterscreen for Target Class Profiling of Small Molecule Inhibitors of Methyltransferases
Conditions: MTase-Glo coupled enzymes, SAH conversion luminescence, no MTase; series mostly up to 57.3 µM; activity change, negative = inhibition: at the top concentration
From the text: PI: Matthew D. Hall Ph.D. and Quinlin M. Hanson Ph.D. National Center for Advancing Translational Sciences (NCATS) National Institute of Health (NIH) Rockville, MD Target class profiling (TCP) is a chemical biology approach amenable to investigating understudied biological targets. TCP is achieved by developing a generalizable assay platform and applying it to screen a curated set of compound libraries against representative members of a target class. Small molecule methyltransferases (SMMTase) are a subclass of methyltransferase that act on metabolites to modulate signaling pathways, metabolize xenobiotics, or balance the available methyl pool. We screened four curated libraries totaling 27,574 unique compounds against the SMMTases nicotinamide N-methyltransferase (NNMT), phenylethanolamine N-methyltransferase (PNMT), histamine N-methyltransferase (HNMT), glycine N-methyltransferase (GNMT), catechol O-methyltransferase (COMT), and guanidinoacetate N-methyltransferase (GAMT). The data generated by this TCP can be leveraged for informed tool molecule development. For example, in the associated publication we identified a chemotype of HNMT-selective inhibitors. Additionally, we identified a putative SMMTase-selective inhibitor with potential as a tool molecule for studying broader methyltransferase biology. High-through put screening assays were developed at the National Center for Advancing Translational Science (NCATS) for the enzymes NNMT, PNMT, HNMT, GNMT, COMT, and GAMT. Enzymatic activity was measured as a function of SAM cofactor conversion using the MTase Glo kit (Promega) for all enzymes. All assays were performed in 1536-well format with substrates and SAM concentrations at KM values. Enzyme concentration and assay timing were optimized for 10-20% SAM conversion. Initial screening of 27,574 compounds was done as single-point assays using the highest compound concentration (40 uM). 1,434 compounds were identified as hits (at least 50% inhibition) under these conditions. These compounds were replated in 11-point dose response and assayed against NNMT, PNMT, HNMT, GNMT, COMT, GAMT, and a counter-assay. The IC50 and efficacy (maximal response) values were determined for each dose-response curve. These values are also accounted for in the area under the curve (AUC) values.
PROTOCOL TABLE (as described by Inglese J, Shamu CE and Guy RK. 2007) SEQUENCE No. (e.g., 1, 2, 3, etc.); PARAMETER (e.g., Cells, Incubation, Reagent, etc.); VALUE; DESCRIPTION. 1; Reagent; 3 uL; SAH (16 uM) in reaction buffer, columns 1-48. 2; Reagent; 1 uL; SAM (4x) in reaction buffer, columns 1-48. 3; Controls; 23 nL; DMSO in column 4; sinefungin in DMSO (0 uM - 40 uM) in 7-point 1:2 dilution series (n = 2) in column 2. 4; Compounds; 23 nL; Columns 5-48. 5; Time; 20 min; Incubation. 6; Reagent; 1 uL; MTase-Glo reagent (5X), columns 1-48. 7; Time; 30 min; Incubation. 8; Reagent; 5 uL; MTase-Glo Detection reagent, columns 1-48. 9; Time; 30 min; Incubation. 10; Detection; Luminescence; ViewLux uHTS Microplate Imager (PerkinElmer). NOTES (numbers refer to Sequence numbers above) 1, 2. White Medium Binding 1536-well plates (white, flat bottom, medium binding Cat# AWK010000A, Aurora Microplates, Scottsdale, AZ); Reaction buffer: 50 mM Tris, pH 8.0, 3 mM MgCl2, 1 mM EDTA, 50 mM NaCl, 1 mM DTT, and 0.1 mg/mL BSA; refer to tables 2 and S1 for specific reagent concentrations. 3, 4. Pintool transfer 5, 7, 9. Room temperature 5. Final reaction conditions: 1 uM SAH, 4 uM SAM, 50 mM Tris, pH 8.0, 3 mM MgCl2, 1 mM EDTA, 50 mM NaCl, 1 mM DTT, and 0.1 mg/mL BSA. 7. Conversion of SAH to ADP; MTase Glo Kit (Promega, Madison, WI). 9. Conversion of ADP to ATP and detection by UltraGlo luciferase; MTase Glo Kit (Promega, Madison, WI). 10. Settings: 20 s exposure, 1X binning, high gain, medium speed. REFERENCES: Inglese J, Shamu CE and Guy RK, Reporting data from high throughput screening of small molecule libraries, Nature Chemical Biology, 2007, 3(8): 438-441. doi.org/10.1038/nchembio0807-438. […]
% is scaled to controls: 0 for no effect and ±100 for the full control effect; potency is read from the fitted curve at half-maximal effect.

Row | SMILES | activity change, negative = inhibition | Potency
1 | CC(C)CCN1CC2(CCCN(C(=O)c3ccn(C)c(=O)c3)C2)CCC1=O (configuration not stated) | 3.19% | 
2 | CC1(C)[C@H](Cc2cc(-c3ccccc3)on2)C[C@@H]1NCC1CC1 | -2.14% [at 85.7 µM] | 
3 | O=C(Nc1ccc2ncnc(N3CCCCC3)c2c1)C1CCCCC1 |  | 9.61 µM (active)
4 | COc1ccccc1-c1[nH]nc2ncc(C(=O)N3CCN(Cc4ccccc4)CC3)nc12 | -1.28% [at 85.7 µM] | 
5 | CCOc1ccccc1CN1CCC(Cc2nc(-c3cccnc3)n[nH]2)C1 (configuration not stated) | -2.28% | 
6 | COc1cc2c(cc1O)NC(=O)CC2c1cn[nH]c1-c1cc(C)ccc1C (configuration not stated) | 0.234% | 
7 | COc1ccc(-c2nc3ccncc3[nH]2)cc1 | -1.57% [at 114 µM] | 
8 | Cc1cnc(C2CCC2)n1C1CCN(C(=O)CCC2CCCC2)CC1 | -6.67% | 
9 | CCCc1sc(NC(=O)C[C@H]2NC(=O)c3ccccc3NC2=O)nc1C(=O)OC | -0.625% | 
10 | CC(C)c1nccn1CCCNc1nc(-c2ccncc2)nc2c1cnn2C | 1.89% | 
11 | CCCS(=O)(=O)N1CCCC(Cn2c(C)nc3cccnc32)C1 (configuration not stated) | 0.0698% | 
12 | Cn1ccc(Nc2cc3c(cn2)CN(CCc2ccccc2)CCN3)n1 | -2.16% [at 85.7 µM] | 

Source: PubChem BioAssay AID1745851 (National Center for Advancing Translational Sciences (NCATS), 2022)
